Measured values reported in PubChem BioAssay AID652040 (Broad Institute, 2013).
Measured potencies and affinities stand elsewhere. Activity calls are given as the source filed them.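 The calls were made as follows: active = falling luciferase signal whose fitted half-maximal concentration is at most twice the top tested dose; inconclusive = flat inhibition between 30 and 70% or a poor curve fit; inactive = the rest.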

Assay: off-target signal loss in HeLa-CEM21 co-culture – HeLa F-luc CTL cells, cherry-picked, counter-screen for HIV-1 Env fusion inhibitor project, dose response (AID 652040);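 also: 0% = median of neutral control wells and -100% = doxycycline 40 µg/mL wells; more negative values mean stronger loss of luciferase signal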
Settings: HeLa-F-luc CTL cells with CEM21, firefly luciferase counterscreen; series mostly up to 35 µM; activity change, negative = inhibition: at the top concentration

SMILES	activity change, negative = inhibition
COC(=O)[C@H](Cc1ccccc1)NC(=O)Cn1cnc(C(=O)Nc2ccc(C)c(C)c2)n1	21.9% (inactive)
Cc1onc(-c2ccccc2)c1C(=O)Nc1ccc(Br)cc1Cl	-7.96% (inactive)
COc1ccc(S(=O)(=O)NNC(=O)C2Cc3c(ccc4ccccc34)O2)cc1 (stereo not given)	-2.1% (inactive)
COc1ccccc1OCC(=O)c1[nH]c(C)c(C(C)=O)c1C	-10% (inactive)
CC(Cl)=CCn1c(NCCc2ccccc2)nc2c1c(=O)n(C)c(=O)n2C	14.4% (inactive)
Cc1ccccc1OCCCCn1cnc2ccccc21	-0.516% [at 16 µM] (inactive)
CC(OC(=O)c1ccc(NC(=O)CC#N)cc1)C(=O)NCCC1=CCCCC1 (stereo not given)	40.1% (inactive)
Cc1onc(-c2ccccc2)c1C(=O)NC(=S)NNC(=O)c1ccc(O)cc1	-0.417% (inactive)
COCc1[nH]nc2c1C(c1ccc(F)cc1)N(Cc1ccccc1)C2=O (stereo not given)	52% (inactive)
COc1ccccc1Oc1ccc(S(=O)(=O)NCc2ccccn2)cc1	16.7% (inactive)
CSc1ncccc1C(=O)OCC(=O)Nc1ccc(C)c(S(=O)(=O)N2CCOCC2)c1	0.54% (inactive)
COC(=O)c1ccc(C(=O)NC2CCCc3c2cnn3-c2ccc(C)c(C)c2)cc1 (stereo not given)	11.9% (inactive)
COc1ccc(C)cc1NC(=O)CCNS(=O)(=O)c1ccc2c(c1)CC(C)N2C(C)=O (stereo not given)	8.94% (inactive)
COc1ccccc1N/C(N)=N/c1nc(CSc2ccc(C)cc2)cc(=O)[nH]1	12.7% (inactive)
CCCn1c(Nc2nc3ccccc3n2C)nc2ccccc21	21.1% [at 16 µM] (inactive)
Cc1ccccc1-n1c(=O)c2ccccc2n2cnnc12	7.81% (inactive)
O=C(Nc1nc(COc2ccccc2)cs1)C12CC3CC(CC(C3)C1)C2	41.1% (inactive)
CN(C(=O)c1cccc(NC(=O)Cc2cccc(NC(=O)C3CCCN(C(=O)C4CCC4)C3)c2)c1)C1CCC1 (stereo not given)	-1.03% (inactive)
COc1ccc(-c2cn3c(C)c(C(=O)Nc4cccc(NC(C)=O)c4)sc3n2)cc1	19.2% [at 16 µM] (inactive)
Cc1cc(C(=O)N2CCC(C(=O)O)CC2)c(C(F)(F)F)o1	-4.57% (inactive)

SMILES	activity change, negative = inhibition
CCCCCn1c(C(C)NC(=O)CCC)nc2ccccc21 (stereo not given)	26.1% (inactive)
CCCCCCCCN1C(=O)[C@H](CC(=O)NCc2cccs2)C[C@@]2(C(=O)OCC)CCCC=C12	-59.3% (inactive)
COc1ccc(OC)c(NC(=O)COc2ccc3c(c2)CCC3)c1	27.4% (inactive)
COc1ccc2c(C)nc(Nc3nc(C)c(C)c(=O)[nH]3)nc2c1	156% [at 16 µM] (inactive)
COc1ccc(Nc2ncc(C(=O)N3CCN(c4ccc(F)cc4)CC3)c3ccccc23)cc1	-2.35% (inactive)
O=C(c1ccccc1)N1CCN(c2ncnc3sc4c(c23)CCC4)CC1	-6.45% (inactive)
C#CCn1c(=O)c2c(ncn2C)n(C)c1=O	-0.713% (inactive)
CC(NNC(=S)N1CCCCCC1)c1ccc2ccccc2n1 (stereo not given)	112% (inactive)
O=C(CCNC(=O)c1ccc(Br)cc1)NNC(=O)COc1ccccc1F	32.5% (inactive)
CC(C)(C)c1ccc(-c2noc(CCC(=O)NCC3CCCO3)n2)cc1 (stereo not given)	31.3% (inactive)
C=CCNc1nc2c(c(=O)n(C)c(=O)n2C)n1CCCCCC	41% (inactive)
Cc1nn(C)c(C)c1CN(C)S(=O)(=O)c1ccc2ccccc2c1	-4.39% (inactive)
COC(=O)c1ccc(NC(=O)c2ccc(CN3CCOCC3)cc2)cc1	-10.9% (inactive)
CC(=O)Nc1ccc(C(=O)OCC(=O)NC(=O)NCc2ccccc2)cc1	0.966% (inactive)
Cc1nc2ccccc2c2oc(C(=O)NCc3ccc4c(c3)OCO4)cc12	36% (inactive)
CCOC(=O)CN1CCCc2nc(C)c(C)cc21	22.2% (inactive)
COc1ccccc1-c1c(-c2ccc(O)cc2O)n[nH]c1C(F)(F)F	13% (inactive)
COc1ccc(CCN(Cc2cccs2)S(=O)(=O)c2ccc(-n3cnnn3)cc2)cc1OC	-12.3% (inactive)
Cc1ccc(S(=O)(=O)NCC(=O)OCC(=O)NCc2ccc3c(c2)OCO3)cc1	4.77% [at 16 µM] (inactive)
CCCCn1c(CN(C)Cc2ccccc2)nc2c1c(=O)n(C)c(=O)n2C	60.9% (inactive)
